This is part of a sample that, as a whole, favours compounds with a hit. Of some 83,000 tested, about 20% had one in any assay.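 Growth was measured after 48 h exposure to one concentration of compound in 96-well plates. Values under 10 count as active.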 Activity calls are given as the source filed them.
Experiments:
Experiment in all cases: NCI-60 one-dose screen, 48 h (100 = growth as untreated, 0 = no growth, -100 = all killed)
Details in all cases: 10 µM unless noted
[1] = test system: NCI-H23 lung
[2] = test system: NCI-H226 lung
[3] = test system: NCI-H322M lung
[4] = test system: HOP-62 NSCLC
[5] = test system: NCI-H460 lung
[6] = test system: NCI-H522 lung
[7] = test system: A549/ATCC NSCLC
[8] = test system: 786-0 renal
[9] = test system: COLO 205 colon
[10] = test system: DU-145 prostate
[11] = test system: K-562 leukemia
[12] = test system: MALME-3M melanoma
[13] = test system: MDA-MB-231 breast
[14] = test system: SF-268 CNS
[15] = test system: SF-295 CNS
[16] = test system: SF-539 CNS
[17] = test system: UACC-257 melanoma
[18] = test system: M14 melanoma
[19] = test system: HCT-15 colon
[20] = test system: RXF 393 renal

Measured: growth

CCOc1nc(-c2ccccc2)cc2c(O)c(-c3nnco3)[nH]c(=O)c12
inactive: [1] 63.1% | [2] 64.2% | [3] 65.3% | [4] 47.9% | [5] 28.2% | [7] 38.9% | [8] 57.9% | [9] 72.2% | [10] 50.8% | [11] 39.3% | [12] 59.9% | [13] 38.7% | [14] 52.5% | [15] 36% | [16] 54.9% | [17] 11.8% | [18] 59.4%
active: [6] 5.8%

C/C(=C\CCc1ccoc1)CC/C=C(\C)CCCN1CCC(CO)CC1
inactive: [1] 74.8% | [2] 74.9% | [3] 74.9% | [4] 83% | [5] 53.8% | [6] 54.6% | [7] 65.9% | [8] 48.5% | [10] 80.8% | [12] 11% | [13] 50% | [14] 79.2% | [15] 47.4% | [16] 48.9% | [17] 49% | [18] 36.3% | [19] 25.5%
active: [9] -21.4% | [11] -15.8%

C/C(=C\CCc1ccsc1)CC/C=C(\C)CCCN1CCN(CCO)CC1
inactive: [1] 62.2% | [2] 67.7% | [3] 71.8% | [4] 69.1% | [5] 14.6% | [6] 71.5% | [7] 44.8% | [8] 32.8% | [10] 76.4% | [13] 27% | [14] 71.7% | [15] 35.9% | [16] 57.8% | [17] 11.4% | [18] 14.2%
active: [9] -9.2% | [11] -27.4% | [12] -14.4% | [19] -22.2%

O=C1OCCCCCCCCCC#Cc2ccccc21
inactive: [1] 97% | [2] 110% | [3] 126% | [4] 99.7% | [5] 133% | [6] 71.2% | [7] 103% | [8] 103% | [9] 100% | [10] 116% | [11] 94.2% | [12] 146% | [13] 110% | [14] 182% | [15] 151% | [16] 105% | [17] 124% | [18] 109% | [19] 109%

COc1ccc2nc3cc(Cl)ccc3c(N3CCN(c4ccnc(Nc5ccc(F)cc5)n4)CC3)c2c1
inactive: [1] 89.3% | [2] 98.5% | [3] 97.7% | [4] 92.9% | [5] 94% | [7] 79.5% | [8] 70.4% | [9] 108% | [10] 93.1% | [11] 43.1% | [12] 105% | [13] 58.4% | [14] 79.2% | [15] 75.9% | [16] 85.4% | [17] 105% | [19] 48.3%
active: [6] -5.18%

CSc1ncc2ncn(C3OC(CO)C(O)C3O)c2n1 (centres undefined)
inactive: [1] 137% | [2] 102% | [3] 124% | [4] 119% | [5] 120% | [6] 119% | [7] 108% | [8] 110% | [9] 142% | [10] 115% | [11] 104% | [12] 126% | [13] 108% | [14] 103% | [15] 107% | [16] 114% | [17] 126% | [18] 107% | [19] 114%

O=C1CCCN1C1CCN(Cc2cc3ccccc3[nH]c2=O)c2ccccc21 (centres undefined)
inactive: [1] 82.7% | [2] 78.3% | [3] 83.2% | [4] 79.5% | [5] 102% | [6] 63% | [7] 98.8% | [8] 85.2% | [9] 106% | [10] 101% | [12] 76.4% | [13] 92.6% | [20] 99.4% | [14] 94.7% | [15] 72.3% | [16] 97.2% | [17] 114% | [18] 86.1% | [19] 92.4%

CCC1(c2ccccc2)Oc2ccccc2-n2c(C#N)c3ccccc3c2C1=O (centres undefined)
inactive: [1] 97.2% | [2] 110% | [3] 90.3% | [4] 93.6% | [5] 105% | [6] 77.5% | [7] 93.6% | [8] 93.9% | [9] 106% | [10] 114% | [11] 86.7% | [13] 98.5% | [14] 101% | [15] 93.3% | [16] 105% | [17] 90.5% | [18] 94.3% | [19] 94%
